Results taken from PubChem BioAssay (Tox21).
Inconclusive results are not listed. Unmarked numbers belong to inactive results. Activity calls are given as the source filed them. Calls come from the whole dose curve; as a rule, active = well fitted activation curve with a large enough effect in the signal ratio in the repeat runs (not every such curve was filed as active); inconclusive = weak or mixed curves, or effect the other way; inactive = no such curve, though single readings can be large or run the other way; the % refers to the signal ratio.

What follows are compounds tested against Glucocorticoid receptor (Homo sapiens) (UniProt P04150) (assay: qHTS assay to identify small molecule agonists of the glucocorticoid receptor (GR) signaling pathway (AID 720691)). Settings: GR-bla HeLa, beta-lactamase reporter ratio, 18 h; series mostly up to 62.4 µM; activation: at the top concentration.
Text: U.S. Tox21 Program National Center for Advancing Translational Sciences [NCATS] NIH Chemical Genomics Center [NCGC] U.S. Environmental Protection Agency [EPA] National Institutes of Environmental Health Sciences [NIEHS] National Toxicology Program [NTP] U.S. Food and Drug Administration [FDA] Tox21 Assay Overview: The Glucocorticoid receptor (GR) is one of the members of the nuclear receptor family of ligand-dependent transcription factors. GR plays a critical role in carbohydrate, protein and lipid metabolisms and programmed cell death. CellSensor GR-bla HeLa cell line (Invitrogen) contains a beta-lactamase reporter gene under the control of the glucocorticoid response element stably integrated into HeLa cells, a cervical cancer cell line that expresses glucocorticoid receptor. The activation of the reporter gene under culture conditions can be detected by fluorescence intensity. This cell line has been used to screen the Tox21 10K compound library and to identify the compounds that activate the GR signaling.
Tox21 Assay Protocol Summary: The GR-bla HeLa cells were dispensed at 1500 cells/6 ul/well in 1536-well black wall/clear bottom plates using a Multidrop Combi (ThermoFisher Scientific, Waltham, MA) dispenser. After the assay plates were incubated at a 37 C/5% CO2 incubator for 4 hours, 23 nL of compounds dissolved in DMSO, positive controls or DMSO only was transferred to the assay plate by a pintool station (Kalypsys, San Diego, CA). The plates were incubated at 37 C for 18 hours. After 1 uL of LiveBLAzerTM B/G FRET substrate was added using a Flying Reagent Dispenser (Aurora Discovery, San Diego, CA), the plates were incubated at room temperature for 2 hours, and fluorescence intensity was measured by an Envision plate reader (PerkinElmer, Shelton, CT).
% is set by controls: 0 for no effect and ±100 for the full control effect.

Chain of Glucocorticoid receptor (Homo sapiens) (P04150 whole entry, looked up): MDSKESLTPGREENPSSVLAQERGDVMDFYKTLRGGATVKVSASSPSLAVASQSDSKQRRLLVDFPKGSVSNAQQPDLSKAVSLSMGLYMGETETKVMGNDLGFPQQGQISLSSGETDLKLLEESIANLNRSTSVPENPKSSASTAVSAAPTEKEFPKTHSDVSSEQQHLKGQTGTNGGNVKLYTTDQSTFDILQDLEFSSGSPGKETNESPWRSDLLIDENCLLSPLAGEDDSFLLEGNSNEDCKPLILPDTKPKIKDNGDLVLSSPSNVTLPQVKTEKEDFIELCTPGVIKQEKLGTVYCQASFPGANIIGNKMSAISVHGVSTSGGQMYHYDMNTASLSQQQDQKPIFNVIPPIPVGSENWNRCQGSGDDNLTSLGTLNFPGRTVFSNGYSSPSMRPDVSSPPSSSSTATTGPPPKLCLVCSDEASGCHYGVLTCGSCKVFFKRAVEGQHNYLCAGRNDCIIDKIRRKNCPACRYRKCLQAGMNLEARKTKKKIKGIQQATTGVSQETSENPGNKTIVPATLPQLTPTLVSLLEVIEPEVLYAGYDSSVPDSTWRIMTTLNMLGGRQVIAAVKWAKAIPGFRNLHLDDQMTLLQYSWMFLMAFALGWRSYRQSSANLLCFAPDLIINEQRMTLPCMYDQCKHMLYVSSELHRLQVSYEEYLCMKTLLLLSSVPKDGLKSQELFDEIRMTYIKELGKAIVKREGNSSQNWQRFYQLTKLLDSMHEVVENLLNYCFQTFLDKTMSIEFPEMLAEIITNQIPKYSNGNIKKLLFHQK

SMILES | Potency | activation
CO/N=C(/C(=O)N[C@@H]1C(=O)N2C(C(=O)O)=C(COC(N)=O)CS[C@H]12)c1ccco1 | inactive | –
CCC(=O)C1CC(C(C)C)CC=C1C (stereo not given) | – | 0.298%
CC1=C(Br)C(=O)C(Br)=C/C1=C(/c1ccccc1S(=O)(=O)O)c1cc(Br)c(O)c(Br)c1C | – | -2.54%
O=C1c2ccccc2C(=O)c2c(O)c(O)cc(O)c21 | – | -5.85%
OCCN1CCN(CCCN2c3ccccc3Sc3ccc(Cl)cc32)CC1 | – | -7.44% [at 29.2 µM]
O=[N+]([O-])c1ccc(Nc2ccc(Nc3ccccc3)c(S(=O)(=O)O)c2)c([N+](=O)[O-])c1 | – | -0.908%
CCCCCCNC(=O)n1cc(F)c(=O)[nH]c1=O | – | -0.624%
O=Cc1c2ccccc2c(Cl)c2ccccc12 | – | 1.66%
COc1ccccc1Oc1c(NS(=O)(=O)c2ccc(C(C)(C)C)cc2)nc(-c2ncccn2)nc1OCCO | – | -3.27%
c1csc(SSc2cccs2)c1 | – | 2.06%
CC[C@]1(O)C[C@H]2CN(CCc3c([nH]c4ccccc34)[C@@](C(=O)OC)(c3cc4c(cc3OC)N(C=O)[C@H]3[C@@](O)(C(=O)OC)[C@H](OC(C)=O)[C@]5(CC)C=CCN6CC[C@]43[C@@H]65)C2)C1 | – | 0.172%
NC(=O)c1ccncc1 | – | -0.246% [at 79.2 µM]
CCCC(C(=O)OCCN(CC)CC)(c1ccccc1)c1ccccc1 | – | -1.24%
COC(=O)CCS | – | -0.921%
O[C@@H]1CO[C@H]2[C@@H]1OC[C@@H]2O | – | 0.473%
OC(CCN1CCCC1)(c1ccccc1)C1CCCCC1 (stereo not given) | – | -2.9% [at 29.2 µM]
Oc1cccc(Nc2ccccc2)c1 | – | -8.92% [at 79.2 µM]
CCC1CO1 (stereo not given) | – | 2.02%
CCOC(=O)C1=C(C)NC(C)=C(C(=O)OC)C1c1cccc(Cl)c1Cl (stereo not given) | – | -9.66%
CCC(OCCCOC)OC(C)=O (stereo not given) | – | -0.324% [at 79.2 µM]

SMILES | Potency | activation
CC(=O)OCC[N+](C)(C)C | – | -3.97%
Cc1ccc(OC(=O)c2ccccc2O)cc1 | – | 2.68%
C=CC(C)(CCC=C(C)C)OC(=O)CC(C)C (stereo not given) | – | 2.61%
C[C@@H](CN(C)C)CN1c2ccccc2Sc2ccccc21 | – | -1.86% [at 29.2 µM]
CCOC(=O)c1ccc(OCCN2C[C@H](O)[C@@H](O)[C@H](O)[C@H]2CO)cc1 | – | -3.14%
CC1(C)[C@@H](OC(=O)CCC(=O)O)CC[C@]2(C)[C@H]3C(=O)C=C4[C@@H]5C[C@@](C)(C(=O)O)CC[C@]5(C)CC[C@@]4(C)[C@]3(C)CC[C@@H]12 | – | -2.62% [at 29.2 µM]
CCCCC(CC)CN (stereo not given) | – | -1.84% [at 79.2 µM]
CC(CN(C)C)C(C)(O)Cc1ccc(Cl)cc1 (stereo not given) | – | -3.05%
CC(C)C=O | – | -1.93% [at 79.2 µM]
CCCCCCC(C)(C)C(=O)O | – | -4.21%
COc1cc(N)c(Cl)cc1C(=O)NC1CCN(CCCOc2ccc(F)cc2)CC1OC (stereo not given) | – | -0.93% [at 29.2 µM]
CCCCCC[C@@H](O)C/C=C\CCCCCCCC(=O)O | inactive | –
CCn1cc(C(=O)O)c(=O)c2cc(F)c(N3CCNCC3)cc21 | inactive | –
FC(F)(F)c1ccccc1Cl | – | -1.04% [at 79.2 µM]
CCOc1cccc(-n2cc(C(=O)N3CCN(c4cc(C(=O)O)c5ccccc5c4)CC3)nc2-c2ccc(C)cc2)c1 | – | 11.3%
C=CC(=O)[O-].C=CC(=O)[O-].[Zn+2] | – | 0.376%
CN1CCCC(CC2c3ccccc3Sc3ccccc32)C1 (stereo not given) | – | -7.54% [at 29.2 µM]
COc1ccccc1N1CCN(CC(O)COc2cccc3ccccc23)CC1 (stereo not given) | – | -2.1%
COc1ccccc1N1CCN(CCCCNC(=O)c2ccc(-c3ccc(C(C)=O)cc3)cc2)CC1 | – | 2.68%
C1COC1 | – | 0.534%
